# Experimental data reported in ChEMBL document CHEMBL2218924, “A broad activity screen in support of a chemogenomic map for kinase signalling research and drug discovery” (Biochem J, 2013).
# Columns and labels:
# [1] = molecular target: T1, Ephrin type-B receptor 1 (Homo sapiens) (UniProt P54762); conditions: at 10 µM
# T1 sequence (whole entry): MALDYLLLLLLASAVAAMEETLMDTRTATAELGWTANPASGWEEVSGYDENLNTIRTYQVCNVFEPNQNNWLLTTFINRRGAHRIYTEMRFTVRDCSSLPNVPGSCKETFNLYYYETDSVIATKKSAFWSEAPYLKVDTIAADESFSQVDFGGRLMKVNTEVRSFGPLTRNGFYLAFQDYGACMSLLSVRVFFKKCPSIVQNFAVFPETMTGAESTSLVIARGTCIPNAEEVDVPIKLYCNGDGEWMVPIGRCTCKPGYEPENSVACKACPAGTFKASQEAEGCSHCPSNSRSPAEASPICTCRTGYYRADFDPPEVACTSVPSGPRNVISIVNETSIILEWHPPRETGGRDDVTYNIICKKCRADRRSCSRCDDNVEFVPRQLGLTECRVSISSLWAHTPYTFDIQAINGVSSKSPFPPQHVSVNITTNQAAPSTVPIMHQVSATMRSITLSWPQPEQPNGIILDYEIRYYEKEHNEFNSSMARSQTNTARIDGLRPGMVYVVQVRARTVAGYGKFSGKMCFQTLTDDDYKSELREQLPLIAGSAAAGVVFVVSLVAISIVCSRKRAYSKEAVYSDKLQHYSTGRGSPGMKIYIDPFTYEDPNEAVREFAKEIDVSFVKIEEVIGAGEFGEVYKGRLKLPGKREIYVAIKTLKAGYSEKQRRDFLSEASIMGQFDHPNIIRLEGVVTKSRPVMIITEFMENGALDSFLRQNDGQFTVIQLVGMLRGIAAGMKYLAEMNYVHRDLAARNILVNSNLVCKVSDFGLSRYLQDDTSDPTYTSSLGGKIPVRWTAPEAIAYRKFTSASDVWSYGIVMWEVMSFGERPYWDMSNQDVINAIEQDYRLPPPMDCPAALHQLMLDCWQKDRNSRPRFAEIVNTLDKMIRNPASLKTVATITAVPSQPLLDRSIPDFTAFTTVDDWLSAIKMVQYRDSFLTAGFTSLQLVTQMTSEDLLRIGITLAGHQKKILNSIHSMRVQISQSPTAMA
# [2] = molecular target: T2, Ephrin type-B receptor 2 (Homo sapiens) (UniProt P29323); conditions: at 1 µM
# T2 sequence (whole entry): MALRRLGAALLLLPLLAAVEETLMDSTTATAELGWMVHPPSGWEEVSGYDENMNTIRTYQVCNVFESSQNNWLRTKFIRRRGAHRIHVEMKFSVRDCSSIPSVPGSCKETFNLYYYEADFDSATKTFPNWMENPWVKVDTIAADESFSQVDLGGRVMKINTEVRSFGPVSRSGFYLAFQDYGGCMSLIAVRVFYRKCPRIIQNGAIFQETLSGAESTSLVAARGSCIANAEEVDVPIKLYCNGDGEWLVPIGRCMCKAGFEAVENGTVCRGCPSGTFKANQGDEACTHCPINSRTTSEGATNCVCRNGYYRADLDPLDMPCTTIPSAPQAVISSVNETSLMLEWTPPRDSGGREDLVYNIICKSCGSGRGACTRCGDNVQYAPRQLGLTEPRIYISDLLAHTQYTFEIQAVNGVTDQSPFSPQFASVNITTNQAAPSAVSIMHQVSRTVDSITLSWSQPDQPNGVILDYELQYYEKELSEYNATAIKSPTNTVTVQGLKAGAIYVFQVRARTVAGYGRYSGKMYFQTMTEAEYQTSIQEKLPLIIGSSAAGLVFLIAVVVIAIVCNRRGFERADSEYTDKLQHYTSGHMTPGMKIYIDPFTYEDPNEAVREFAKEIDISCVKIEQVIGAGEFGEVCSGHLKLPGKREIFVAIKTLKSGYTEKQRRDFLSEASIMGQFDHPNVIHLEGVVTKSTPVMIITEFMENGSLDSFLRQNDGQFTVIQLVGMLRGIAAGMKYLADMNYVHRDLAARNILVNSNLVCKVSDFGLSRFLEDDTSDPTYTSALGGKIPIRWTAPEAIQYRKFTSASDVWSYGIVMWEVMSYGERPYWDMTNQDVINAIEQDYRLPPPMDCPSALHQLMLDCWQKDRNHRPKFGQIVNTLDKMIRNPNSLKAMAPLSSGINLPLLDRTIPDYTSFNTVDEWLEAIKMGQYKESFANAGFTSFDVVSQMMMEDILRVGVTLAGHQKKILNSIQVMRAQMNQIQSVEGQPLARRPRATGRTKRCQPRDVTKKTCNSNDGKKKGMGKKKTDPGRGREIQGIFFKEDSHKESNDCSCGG
# [3] = molecular target: T2, Ephrin type-B receptor 2 (Homo sapiens); conditions: at 10 µM
# [4] = molecular target: T3, Ephrin type-B receptor 3 (Homo sapiens) (UniProt P54753); conditions: at 1 µM
# T3 sequence (whole entry): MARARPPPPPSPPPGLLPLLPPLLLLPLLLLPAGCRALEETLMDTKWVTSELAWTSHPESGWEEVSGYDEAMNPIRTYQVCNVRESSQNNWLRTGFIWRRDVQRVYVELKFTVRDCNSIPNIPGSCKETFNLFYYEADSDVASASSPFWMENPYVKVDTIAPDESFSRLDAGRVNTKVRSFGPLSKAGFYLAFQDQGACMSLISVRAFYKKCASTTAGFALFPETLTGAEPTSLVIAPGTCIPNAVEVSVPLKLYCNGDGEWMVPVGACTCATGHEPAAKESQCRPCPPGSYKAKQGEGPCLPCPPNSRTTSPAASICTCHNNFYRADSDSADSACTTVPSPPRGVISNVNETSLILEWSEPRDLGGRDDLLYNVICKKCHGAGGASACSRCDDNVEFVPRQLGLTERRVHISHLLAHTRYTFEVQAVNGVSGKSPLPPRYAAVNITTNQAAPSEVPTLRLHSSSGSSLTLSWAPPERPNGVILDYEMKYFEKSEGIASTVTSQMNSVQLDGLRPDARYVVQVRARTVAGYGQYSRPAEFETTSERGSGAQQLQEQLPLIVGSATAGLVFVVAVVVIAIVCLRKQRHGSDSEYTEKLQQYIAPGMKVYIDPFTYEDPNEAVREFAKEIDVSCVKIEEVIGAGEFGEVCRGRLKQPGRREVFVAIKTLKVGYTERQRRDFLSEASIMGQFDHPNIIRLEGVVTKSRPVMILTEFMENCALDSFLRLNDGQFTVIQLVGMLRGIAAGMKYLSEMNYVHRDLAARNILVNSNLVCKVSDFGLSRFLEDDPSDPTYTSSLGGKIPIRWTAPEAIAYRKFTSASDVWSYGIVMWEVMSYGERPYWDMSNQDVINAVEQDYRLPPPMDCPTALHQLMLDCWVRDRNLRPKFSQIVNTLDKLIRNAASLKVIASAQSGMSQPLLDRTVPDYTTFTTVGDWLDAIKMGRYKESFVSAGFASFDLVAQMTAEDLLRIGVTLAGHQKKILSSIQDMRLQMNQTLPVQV
# [5] = molecular target: T3, Ephrin type-B receptor 3 (Homo sapiens); conditions: at 10 µM
# [6] = molecular target: T4, Ephrin type-B receptor 4 (Homo sapiens) (UniProt P54760); conditions: at 1 µM
# T4 sequence (whole entry): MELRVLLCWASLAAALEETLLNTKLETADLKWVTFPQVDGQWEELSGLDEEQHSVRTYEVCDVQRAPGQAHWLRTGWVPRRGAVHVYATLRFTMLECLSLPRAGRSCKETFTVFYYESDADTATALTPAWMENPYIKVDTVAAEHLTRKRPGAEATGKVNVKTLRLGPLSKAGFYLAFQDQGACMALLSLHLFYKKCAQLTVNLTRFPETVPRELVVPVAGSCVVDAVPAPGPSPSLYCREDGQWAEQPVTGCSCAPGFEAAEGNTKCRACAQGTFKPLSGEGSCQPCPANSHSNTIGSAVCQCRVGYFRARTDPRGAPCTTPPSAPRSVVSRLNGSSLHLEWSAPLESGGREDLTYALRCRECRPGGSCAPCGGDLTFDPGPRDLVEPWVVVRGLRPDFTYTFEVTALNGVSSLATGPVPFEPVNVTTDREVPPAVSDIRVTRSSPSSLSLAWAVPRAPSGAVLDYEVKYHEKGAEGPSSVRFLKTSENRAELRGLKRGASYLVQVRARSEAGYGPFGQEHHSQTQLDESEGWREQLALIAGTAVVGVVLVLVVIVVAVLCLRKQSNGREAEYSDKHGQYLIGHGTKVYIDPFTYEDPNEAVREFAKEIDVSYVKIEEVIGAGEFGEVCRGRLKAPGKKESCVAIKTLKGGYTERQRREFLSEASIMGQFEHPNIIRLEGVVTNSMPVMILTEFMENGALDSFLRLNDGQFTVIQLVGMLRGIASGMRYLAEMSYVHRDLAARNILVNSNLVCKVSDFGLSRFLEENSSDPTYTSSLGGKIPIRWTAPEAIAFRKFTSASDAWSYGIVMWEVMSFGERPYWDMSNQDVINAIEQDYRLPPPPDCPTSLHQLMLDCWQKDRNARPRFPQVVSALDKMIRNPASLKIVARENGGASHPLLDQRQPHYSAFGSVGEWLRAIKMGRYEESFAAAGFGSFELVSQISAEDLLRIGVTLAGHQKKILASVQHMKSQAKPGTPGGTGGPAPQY
# [7] = molecular target: T4, Ephrin type-B receptor 4 (Homo sapiens); conditions: at 10 µM
# [8] = molecular target: Receptor tyrosine-protein kinase erbB-4 (Homo sapiens) (UniProt Q15303); conditions: at 1 µM
# [9] = molecular target: Receptor tyrosine-protein kinase erbB-4 (Homo sapiens) (UniProt Q15303); conditions: at 10 µM
# [10] = molecular target: Focal adhesion kinase 1 (Homo sapiens) (UniProt Q05397); conditions: at 1 µM
# Focal adhesion kinase 1 (Homo sapiens), sequence (Q05397 2-1052 limits assumed): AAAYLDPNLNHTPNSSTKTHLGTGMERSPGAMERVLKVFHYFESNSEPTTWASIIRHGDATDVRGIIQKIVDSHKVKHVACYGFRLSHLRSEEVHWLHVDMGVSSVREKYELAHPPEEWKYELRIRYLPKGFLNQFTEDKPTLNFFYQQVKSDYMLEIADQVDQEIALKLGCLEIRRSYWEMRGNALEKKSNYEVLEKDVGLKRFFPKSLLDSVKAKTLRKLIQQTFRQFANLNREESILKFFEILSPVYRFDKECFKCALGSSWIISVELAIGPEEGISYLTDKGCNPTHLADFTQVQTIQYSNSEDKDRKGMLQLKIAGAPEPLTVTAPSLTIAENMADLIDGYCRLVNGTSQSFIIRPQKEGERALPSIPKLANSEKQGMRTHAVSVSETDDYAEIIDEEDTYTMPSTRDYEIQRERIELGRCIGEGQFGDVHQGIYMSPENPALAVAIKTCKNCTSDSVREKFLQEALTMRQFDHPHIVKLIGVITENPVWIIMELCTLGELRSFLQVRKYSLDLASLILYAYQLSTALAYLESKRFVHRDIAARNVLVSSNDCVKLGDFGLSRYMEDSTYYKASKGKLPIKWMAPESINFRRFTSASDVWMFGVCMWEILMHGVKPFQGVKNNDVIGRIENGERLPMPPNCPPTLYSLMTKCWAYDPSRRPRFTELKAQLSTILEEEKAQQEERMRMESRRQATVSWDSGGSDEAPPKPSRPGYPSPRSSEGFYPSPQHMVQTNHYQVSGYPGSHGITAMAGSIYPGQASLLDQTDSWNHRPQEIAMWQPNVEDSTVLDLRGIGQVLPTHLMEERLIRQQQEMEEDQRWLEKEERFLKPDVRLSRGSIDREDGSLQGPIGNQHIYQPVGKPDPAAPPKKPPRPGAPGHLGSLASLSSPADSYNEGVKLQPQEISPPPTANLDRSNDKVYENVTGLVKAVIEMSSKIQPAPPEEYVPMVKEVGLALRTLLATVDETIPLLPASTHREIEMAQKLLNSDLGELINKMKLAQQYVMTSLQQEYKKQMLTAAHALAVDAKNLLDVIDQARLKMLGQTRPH
# Receptor tyrosine-protein kinase erbB-4 (Homo sapiens), sequence (Q15303 whole entry): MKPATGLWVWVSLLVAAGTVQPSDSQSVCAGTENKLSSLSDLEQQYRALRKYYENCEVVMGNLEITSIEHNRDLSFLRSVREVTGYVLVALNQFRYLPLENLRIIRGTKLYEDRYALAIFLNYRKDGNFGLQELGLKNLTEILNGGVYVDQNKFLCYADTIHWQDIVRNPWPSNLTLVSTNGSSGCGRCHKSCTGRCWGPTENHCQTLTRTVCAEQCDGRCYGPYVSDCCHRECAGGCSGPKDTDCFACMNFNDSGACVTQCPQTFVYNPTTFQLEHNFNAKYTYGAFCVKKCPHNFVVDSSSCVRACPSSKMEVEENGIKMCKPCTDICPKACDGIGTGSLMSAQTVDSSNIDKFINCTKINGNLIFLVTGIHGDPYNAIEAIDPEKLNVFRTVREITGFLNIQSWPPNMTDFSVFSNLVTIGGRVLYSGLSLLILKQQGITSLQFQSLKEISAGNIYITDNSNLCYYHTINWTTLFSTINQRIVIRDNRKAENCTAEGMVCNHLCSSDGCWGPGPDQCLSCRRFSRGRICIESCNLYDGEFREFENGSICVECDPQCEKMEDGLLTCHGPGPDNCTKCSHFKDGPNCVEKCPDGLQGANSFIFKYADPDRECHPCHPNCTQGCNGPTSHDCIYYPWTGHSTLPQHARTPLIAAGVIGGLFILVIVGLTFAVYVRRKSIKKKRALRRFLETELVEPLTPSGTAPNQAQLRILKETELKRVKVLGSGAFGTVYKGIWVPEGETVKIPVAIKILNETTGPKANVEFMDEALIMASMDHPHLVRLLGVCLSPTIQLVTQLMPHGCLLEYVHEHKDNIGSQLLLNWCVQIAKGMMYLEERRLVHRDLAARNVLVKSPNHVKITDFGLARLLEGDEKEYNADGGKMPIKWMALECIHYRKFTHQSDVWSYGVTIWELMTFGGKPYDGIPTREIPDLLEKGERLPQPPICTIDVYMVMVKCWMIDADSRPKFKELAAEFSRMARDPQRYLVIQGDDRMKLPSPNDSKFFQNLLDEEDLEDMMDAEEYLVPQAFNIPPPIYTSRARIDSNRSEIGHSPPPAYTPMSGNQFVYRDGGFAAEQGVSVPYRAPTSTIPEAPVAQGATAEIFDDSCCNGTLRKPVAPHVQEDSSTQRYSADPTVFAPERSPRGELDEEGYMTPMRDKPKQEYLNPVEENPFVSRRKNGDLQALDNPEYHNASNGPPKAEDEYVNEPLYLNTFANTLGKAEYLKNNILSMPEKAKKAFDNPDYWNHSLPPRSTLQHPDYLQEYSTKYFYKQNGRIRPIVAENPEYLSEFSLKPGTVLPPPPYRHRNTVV
compound,measurement,setting,value
CC#CC(=O)Nc1cc2c(Nc3ccc(F)c(Cl)c3)ncnc2cn1,residual activity,[1],98%
same,residual activity,[2],110%
same,residual activity,[3],107%
same,residual activity,[4],115% (inactive)
same,residual activity,[5],102%
same,residual activity,[6],87%
same,residual activity,[7],108%
same,residual activity,[8],16%
same,residual activity,[9],14%
same,residual activity,[10],133%
